CYP2C19 inhib: blockers of cytochrome P450 2C19 activity – biochemical, luminescence, ADME assay, primary screen. CYP2C19 Supersomes, luciferin-H EGE luminescence, 30 min. inhibition, % at 5 µM. hit rate 21% among 96,000;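 active means CYP2C19 inhibition above a set limit at 5 µM in the primary screen, cut at about 50% in these data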;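 further: plate controls were negative control wells for no effect and 2.5 mM tranylcypromine positive control for full effect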
Target sequence (P33261 whole entry, looked up): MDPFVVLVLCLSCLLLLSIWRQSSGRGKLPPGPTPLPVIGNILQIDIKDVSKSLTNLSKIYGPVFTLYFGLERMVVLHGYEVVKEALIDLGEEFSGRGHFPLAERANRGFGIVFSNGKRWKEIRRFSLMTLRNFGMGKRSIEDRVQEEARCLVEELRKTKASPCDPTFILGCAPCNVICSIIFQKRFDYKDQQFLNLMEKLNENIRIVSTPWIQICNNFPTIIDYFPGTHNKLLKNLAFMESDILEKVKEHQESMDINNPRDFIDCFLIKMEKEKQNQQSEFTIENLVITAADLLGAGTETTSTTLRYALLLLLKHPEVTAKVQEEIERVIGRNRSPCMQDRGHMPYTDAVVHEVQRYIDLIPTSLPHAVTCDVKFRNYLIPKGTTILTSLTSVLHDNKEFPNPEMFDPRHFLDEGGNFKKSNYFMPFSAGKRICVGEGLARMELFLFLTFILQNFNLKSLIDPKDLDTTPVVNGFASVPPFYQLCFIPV
CYP2C19 activ: human CYP2C19 activators, primary screen, biochemical, luminescence. AID 1025, 2008. activation factor at 5 µM. Cytochrome P450 2C19 (Homo sapiens), P33261. 96,000 tested, under 10 active. recombinant CYP2C19, luciferin-H EGE luminescence; hits give high values; 0 = fully inhibited enzyme, 1 = untreated enzyme;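 active means activation factor of at least 2 at 5 µM in the primary screen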;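 further: 0 = wells with 2.5 mM tranylcypromine and 1 = vehicle-only wells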
CYP2C9 activ: human CYP2C9 activators, primary screen, biochemical, luminescence; recombinant CYP2C9, luciferin-H conversion; hits give high values; factor 1 = untreated enzyme, 0 = blocked; activation factor at 5 µM; Cytochrome P450 2C9 (Homo sapiens), P11712; hit rate 1.4% among 96,000;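 active means activation factor of 2 or more for CYP2C9 at a 5 µM dose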;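 further: 0 = sulfaphenazole-blocked wells and 1 = vehicle-only wells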
CYP2C9 inhib: blockers of cytochrome P450 2C9 activity – biochemical, luminescence, ADME assay, primary screen | CYP2C9 Supersomes, luciferin-H conversion | hit rate 20% among 96,000 | inhibition, % at 5 µM | P11712;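 active means blocking of liver enzyme CYP2C9 beyond about 50% at 5 µM, limit read from the data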
Cav32 inh: Cav3.2 calcium influx blockers – cell-based, Fluo-4 calcium fluorescence, FDSS, MLSMR library, primary screen; Voltage-dependent T-type calcium channel subunit alpha-1H (Homo sapiens), O95180; hit rate 4% among 100,000; B-score at 10 µM; Cav3.2-expressing cells; hits give low values;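 active means single-dose well whose peak fluorescence ratio is a statistical outlier from its plate by either plate-standardised score or position-corrected B-score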
Numbers without * were called inactive; · = no result shown. Only some compounds are listed: those with a hit (about 27% of all), similar ones and a draw of the others.

SMILES	CYP2C19 inhib	CYP2C19 activ	CYP2C9 activ	CYP2C9 inhib	Cav32 inh
COc1ccccc1CNC(=O)CCN1C(=O)COc2ccccc21	50*	0.5	1.7	-65	0.55
COc1cccc(-c2nc3ccccc3s2)c1	0	1	0.9	9	-0.33
O=C(C1CCCN(S(=O)(=O)c2cccc3cccnc23)C1)N1CCN(c2ccccc2F)CC1 (configuration not stated)	88*	0.1	0.6	43	-0.41
Cc1ccc(S(=O)(=O)N2CCN(c3cc4c(cc3[N+](=O)[O-])n(C)c(=O)n4C)CC2)cc1	76*	0.2	0.2	81*	0.34
O=C(NC1CC2CCCC(C1)N2C(=O)NC1CCCCC1)c1ccccc1 (configuration not stated)	2	1	1	0	0.19
COc1ccc(C2(C(=O)NC3CCCCC3)CCOCC2)cc1OC	15	0.9	1	2	-0.36
C=Cn1nc(C)c2ccccc2c1=O	-7	1.1	1.2	-15	·
COc1ccc(N2CS(=O)(=O)/C(=C/N(C)C)C2=O)cc1	-2	1	1	-4	0.47
CCC(C)(C)NC(=O)C(c1ccco1)N(C(=O)CNC(=O)c1cccs1)c1cccnc1 (configuration not stated)	·	·	·	·	0.09
N/C(=N\OC(=O)c1ccc(Cl)cc1)c1nonc1N	10	0.9	0.7	27	-0.38
Cc1ccc(C(=O)Nc2c(C(=O)N3CCOCC3)cnn2-c2ccccc2)cc1	-17	1.2	1.2	-16	0.11
CCCCn1nc(NC(=O)c2cccs2)c2cc3cc(OC)ccc3nc21	17	0.8	0.4	64*	-4.8*
CC1CN(Cc2cc(=O)[nH]c(C3CC3)n2)CC(C)O1 (configuration not stated)	12	0.9	1.1	-11	0.53
O=C(Nc1ccc2ccccc2c1)[C@@H]1C[C@H]1[C@@H](NP(=O)(c1ccccc1)c1ccccc1)c1ccccc1	·	·	·	·	-1.7
O=S(=O)(/N=C(/Nc1cccc2ccccc12)c1ccccc1)c1cccs1	90*	0.1	0.2	84*	-4.6*
CCCn1c(SCCc2ccccc2)nc2c1c(=O)[nH]c(=O)n2C	50*	0.5	0.4	59*	-0.59
CC(=O)c1ccccc1Oc1nc(CN2CCOCC2)nc2scc(-c3cccs3)c12	85*	0.1	0.3	72*	-2.2
CCCCCn1c(=O)c(F)cn(Cc2ccc(OC)c([N+](=O)[O-])c2)c1=O	12	0.9	0.5	52*	-1.5
CCOC(=O)N1CCC(n2c(SCC(=O)OCc3ccccc3)nc3ccsc3c2=O)CC1	38	0.6	0.5	47	-4*
O=C(Cn1cc2c(n1)CCCCC2)NCc1ccccc1	84*	0.2	2.5*	-154	1.5
O=C(NC1CC1)C1=C[C@H](c2coc3ccccc3c2=O)C[C@H](OCc2ccc(CO)cc2)O1	·	·	·	·	0.34
CNC(=O)COC(=O)c1cc(NC(=O)c2ccco2)c(OC)c(OC)c1	4	1	0.5	54*	1.1
O=C(CCCCn1c(=O)[nH]c2ccccc2c1=O)NCCC1=CCCCC1	30	0.7	0.7	29	0.56
CCN(CC)CCCN(Cc1cc2cc(OC)c(OC)cc2[nH]c1=O)C(=O)Nc1ccccc1	9	0.9	1	-2	0.11
CCOC(=O)N1CCC(NC(=O)C(NC(=O)C2CCC(C)CC2)C(C)CC)CC1 (configuration not stated)	53*	0.5	0.7	26	·
SMILES	CYP2C19 inhib	CYP2C19 activ	CYP2C9 activ	CYP2C9 inhib	Cav32 inh
CCCC/C=C/C(NC(=O)c1ccc(C(=O)OC)cc1)c1ccccc1 (configuration not stated)	·	·	·	·	-0.63
CCn1c(NCc2ccco2)nc2c1c(=O)n(C)c(=O)n2C	·	·	·	·	0.043
CCOC(=O)c1c(-c2ccccc2Cl)cn2ccccc12	73*	0.3	0.2	78*	·
COc1ccccc1-c1noc(CCC(=O)Nc2cccc(C(F)(F)F)c2)n1	·	·	·	·	-7.6*
Fc1ccc(-c2nnc(CN3CCC(c4nc5ccccc5s4)CC3)o2)cc1	7	0.9	0.8	20	-0.34
CCN(CC)S(=O)(=O)c1cc(C(=O)Nc2ccc(Cl)cn2)ccc1C	81*	0.2	0.2	80*	-4.3*
Cc1[nH]nc2c1C1(CCN(C(=O)OCc3ccccc3)CC1)C(C#N)=C(N)O2	68*	0.3	0.5	48	-0.69
COc1ccc(S(=O)(=O)n2nc(C)cc2C)c(C)c1C	31	0.7	2.4*	-142	-0.26
CCOC(=O)c1c(N)sn(-c2ccccc2C)c1=S	28	0.7	0.4	62*	-1.2
COc1ccccc1N1CCN(C(CNS(=O)(=O)c2cccs2)c2cccnc2)CC1 (configuration not stated)	57*	0.4	0.9	14	0.6
CC1CCN(CC(O)COC2CCC(C(C)(C)C)CC2)CC1 (configuration not stated)	5	0.9	1.1	-8	-0.43
O=c1oc(-c2ccc(Br)o2)nc2ccccc12	77*	0.2	0.9	7	0.076
O=C(NCc1ccc2c(c1)OCO2)c1cnc2n(c1=O)CCS2	24	0.8	1.1	-14	·
c1ccc(-n2nnnc2-n2nnc3ccccc32)cc1	94*	0.1	0.6	36	0.012
COc1ccc(CN(C)c2ncnc(N)n2)cc1	78*	0.2	0.9	11	0.059
CCCCNC(=O)c1cn(-c2ccc(OCC)cc2)c(=O)c2cc(OC)c(OC)cc12	6	0.9	0.6	38	-1.4
CSc1nc(C)c2c(n1)N(c1ccc(C(F)(F)F)cc1)CC2	21	0.8	0.9	9	-0.39
COc1ccccc1-n1c(SCC(=O)NC2CCCCC2)nc2c(c1=O)SCC2	12	0.9	1	2	·
O=C(c1ccc(F)cc1)c1cc2ccccc2o1	46	0.5	0.9	11	-0.9
C=CCn1c(SCC(=O)N2CCN(C(=O)c3ccco3)CC2)nc2sc(CC)cc2c1=O	90*	0.1	0	99*	2.3
C=CCNC(=O)c1onc(CSc2cccc(OC)c2)c1C(=O)O	6	0.9	0.3	67*	0.62
COc1ccc(OC)c(NC(=O)CCC(=O)Nc2nnc(C(F)(F)F)s2)c1	7	0.9	0.3	74*	-0.77
Cc1onc(-c2ccccc2Cl)c1C(=O)Nc1ccccc1C(N)=O	56*	0.4	0.6	38	0.22
Cc1ccc(S(=O)(=O)N2CCC(=O)N(CCOCc3ccc(C(F)(F)F)cc3)CC2)cc1	·	·	·	·	-2.8
Cc1cc2cc(CNC(=O)Cc3cccs3)ccc2n1C	·	·	·	·	-4.2*
